# Laboratory results taken from PubChem BioAssay AID651658 (Broad Institute, 2012).
# “And” between values parts separate entries of the source, which are not always exact repeats. Identical values can stand only once. About 5,100 (1.5%) of roughly 340,000 compounds were called active. This excerpt belongs to a sample that is enriched for actives. A number with no mark means an inactive call.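 Rule for the calls: active = mean Tm shift, scaled 0 neutral to 100 positive control, at about 1.3% or above, every replicate too (limit read from the data); inconclusive = no clear call, values can overlap the other calls; inactive = the rest.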
# Target: Fibroblast growth factor 22 (Homo sapiens) (UniProt Q9HCT0)
# Assay: binders of human FGF22 protein, primary screen, FGF22 synaptogenesis inhibitor project, biophysical, thermal shift, single point (AID 651658)
# Details: recombinant FGF22 thermal shift, SYPRO orange fluorescence; at 9.99 µM; hits give high values; percent of sucrose octasulfate shift, DMSO zero
# Chain of Fibroblast growth factor 22 (Homo sapiens) (Q9HCT0 whole entry, looked up): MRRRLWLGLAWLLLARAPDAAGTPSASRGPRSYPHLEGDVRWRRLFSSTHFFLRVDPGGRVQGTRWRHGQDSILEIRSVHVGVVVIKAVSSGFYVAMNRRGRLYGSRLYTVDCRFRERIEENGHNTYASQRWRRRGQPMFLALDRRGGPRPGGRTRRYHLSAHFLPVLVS
row,SMILES,"activity (Tm shift, normalised)"
1,CSc1ccc(/C=N\NC(=O)CC(=O)NC(C)C)cc1,43.1% (active)
2,COCC(=O)N1[C@H](CO)[C@@H](c2ccccc2)C12CN(Cc1cc(F)ccc1F)C2,-0.224%
3,O=C(C[C@H]1CC[C@H](NC(=O)c2ccc(F)cc2)[C@@H](CO)O1)NCCc1ccncc1,-0.269%
4,Cc1cccc(S(=O)(=O)N2C[C@@H](O)COC[C@H]3O[C@H](CC(=O)Nc4ccc(-c5ccccc5)cc4)CC[C@@H]32)c1,1.98% (active)
5,OC[C@H]1[C@H](c2ccc(-c3ccccc3F)cc2)[C@H]2CN(Cc3cncnc3)CCCCN21,0.4%
6,O=C(CN1C(=O)S/C(=C\c2ccccc2Cl)C1=O)NC1C=CS(=O)(=O)C1 (configuration not stated),43.2% (active)
7,C[C@@H]1CN([C@@H](C)CO)S(=O)(=O)c2ccc(/C=C/c3ccccc3)cc2O[C@H]1CN(C)C(=O)C1CC1,-0.835%
8,O=C(NNC(=O)c1ccc(Cl)cc1Cl)c1cccs1,43.3% (active)
9,CC(C)NC(=O)Nc1ccc2c(c1)C(=O)N([C@H](C)CO)C[C@@H](C)[C@@H](CN(C)S(=O)(=O)c1ccc(Cl)cc1)OCCCC[C@H](C)O2,-0.402%
10,COc1cccc(S(=O)(=O)N[C@@H]2C=C[C@H](CC(=O)NC3CCC3)O[C@H]2CO)c1,0.557%
11,O=[N+]([O-])c1ccc2c(c1)C(O)n1nc(-c3ccccc3)nc1S2 (configuration not stated),0.035%
12,CSc1ccc(CN(C)CC(=O)NCc2ccc(F)cc2)cc1,0.292%
13,COc1ccccc1C#Cc1cnc2c(c1)C(=O)N([C@H](C)CO)C[C@H](C)[C@H](CN(C)S(=O)(=O)c1cn(C)cn1)O2,0.666%
14,O=C(Nc1cc(F)ccc1F)N1C[C@H]2[C@@H](c3ccccc31)[C@@H](CO)N2C(=O)c1ccccc1,0.029%
15,C[C@@H]1CN([C@H](C)CO)C(=O)Cc2cc(NC(=O)NC3CCCCC3)ccc2O[C@H]1CN(C)S(C)(=O)=O,-0.091% and -0.115%
16,Cn1nc(C(F)(F)F)c(-c2ccc(F)cc2)c1NC(=O)CSCC(=O)O,-0.085%
17,C[C@H]1CCCCO[C@@H](CN(C)Cc2ccccc2)[C@@H](C)CN([C@@H](C)CO)C(=O)c2cc(NC(=O)CCCN(C)C)ccc2O1,-0.026%
18,COc1ccccc1C(=O)Nc1ccc(Nc2ccccc2)cc1,-0.034%
19,Cc1ccc(NC(=O)C(=O)NCc2ccc(/C=N/NC(=O)c3c(C)nc4cc(C)ccn34)o2)cc1,2.68% (active)
20,Cc1cccc(S(=O)(=O)N2C[C@@H](O)COC[C@H]3O[C@H](CC(=O)N4CCN(C)CC4)CC[C@@H]32)c1,-0.222%
21,COc1ccccc1N(CC(=O)Nc1ccccc1C(=O)N1CCCC1)S(C)(=O)=O,41.8%
22,CN1CCN(C(=O)c2ccc(-c3ccc(Br)cc3)o2)CC1,-0.078%
23,C/C=C/c1ccccc1[C@@H]1[C@@H](CO)N(C(=O)CN2CCOCC2)[C@H]1C#N,-0.302%
24,CCCNC(=O)N1C[C@@H]2[C@H](c3ccccc31)[C@@H](CO)N2C(=O)NC(C)C,-0.334%

row,SMILES,"activity (Tm shift, normalised)"
1,COc1ccc(Cl)cc1NC(=O)CN(C)C(=O)c1cc(-c2cccs2)nn1-c1ccccc1,0.161%
2,O=C(Nc1ccccc1Cl)N1CCN(c2ccc3nncn3n2)CC1,0.014%
3,C[C@@H]1CN([C@H](C)CO)S(=O)(=O)c2ccc(-c3ccncc3)cc2O[C@@H]1CN(C)C(=O)Nc1ccc(C(F)(F)F)cc1,1.48% (active)
4,COc1cccc(NC(=O)Nc2ccc(F)cc2)c1,45.2% (active)
5,O=C1c2cccc3c([N+](=O)[O-])ccc(c23)C(=O)N1CC1CCCO1 (configuration not stated),0.06%
6,O=C(Nc1cccc(F)c1)NC1CCCCCCC1,0.32%
7,CCC(=O)Nc1ccc2c(c1)C(=O)N(C)C[C@H](OC)[C@H](C)CN(C(=O)c1ccccc1F)[C@@H](C)CO2,0.053%
8,C[C@H](CO)N1C[C@H](C)[C@H](CN(C)Cc2ccc(C(=O)O)cc2)OCc2cn(nn2)CCCC1=O,-0.002%
9,CN1C(=O)c2cc(NC(=O)c3ccccc3)ccc2OC[C@H]2O[C@@H](CC(=O)O)CC[C@@H]21,-0.04%
10,COc1ccc(Cn2c(=O)oc3ccccc32)cc1,-0.205%
11,COCC(=O)N(C)C[C@H]1Oc2cc(C#C[C@@H](C)O)ccc2S(=O)(=O)N([C@@H](C)CO)C[C@@H]1C,0.023%
12,CCCNC(=O)N(C)C[C@H]1Oc2ncc(-c3ccccc3F)cc2C(=O)N([C@@H](C)CO)C[C@H]1C,0.186%
13,NS(=O)(=O)c1cccc(NC(=O)COC(=O)c2cc([N+](=O)[O-])ccc2N2CCCC2)c1,1.34% (active)
14,N#Cc1c(NC(=O)CCCl)sc2c1CCCCC2,43% (active)
15,CC=Cc1ccc2n(c1=O)C[C@@H]1[C@@H](CO)[C@H](C(=O)NCCC)[C@H]2N1C(=O)C1CC1 (mixture of isomers),-0.404%
16,Cc1cccc(-c2ccc([C@@H]3[C@@H](CO)N4CCCCN(S(=O)(=O)c5cccs5)C[C@H]34)cc2)c1,-0.206%
17,N#C[C@@H]1[C@@H](c2ccccc2)[C@@H](CO)N1C(=O)Cc1ccccc1,-0.224%
18,COc1cc(OC)cc(-c2nc3ccccc3c(=O)n2NC(=O)c2cccnc2Cl)c1,0.323%
19,Cc1noc(C)c1S(=O)(=O)Nc1ccc2c(c1)C(=O)N([C@@H](C)CO)C[C@@H](C)[C@H](CN(C)C(=O)NC(C)C)OCCCC[C@@H](C)O2,-0.227%
20,Cc1ccc(CN2CCN(Cc3cn(C)nc3-c3ccccc3)CC2CCO)o1 (configuration not stated),-0.412%
21,Nc1ccc(C(=O)OCC(=O)NC2CCS(=O)(=O)C2)cc1[N+](=O)[O-] (configuration not stated),43.7% (active)
22,O=C(NCCNc1ccc([N+](=O)[O-])cc1)c1cccc2c(Br)cccc12,0%
23,Cc1ccc(C(=O)NNC(=O)CSc2nnc3ccccn23)cc1,-0.076%
24,COc1ccc(S(=O)(=O)N2CCCCN3[C@H](CO)[C@H](c4ccc(C5=CCCCC5)cc4)[C@@H]3C2)cc1,-0.535%

row,SMILES,"activity (Tm shift, normalised)"
1,CC[N+]1(CC)CC2=Cc3ccccc3CC2C1 (configuration not stated),43.3% (active)
2,C[C@@H]1CCCCO[C@@H](CN(C)Cc2ccncc2)[C@@H](C)CN([C@@H](C)CO)C(=O)c2cc(NC(=O)Nc3ccc(F)cc3)ccc2O1,-0.232%
3,COc1ccc(CN(C)C[C@@H]2OCCCC[C@@H](C)Oc3ccc(NS(=O)(=O)c4ccc(F)cc4)cc3C(=O)N([C@@H](C)CO)C[C@H]2C)cc1,-0.218%
4,C[C@H](CO)N1C[C@H](C)[C@H](CN(C)Cc2ccccc2)OCCCC[C@H](C)Oc2ccc(NC(=O)CCC(F)(F)F)cc2C1=O,-0.091%
5,O=C(Nn1cnnc1)c1ccc([N+](=O)[O-])cc1,42.7%
6,C[C@@H]1CN([C@H](C)CO)S(=O)(=O)c2ccc(C#CC3(O)CCCC3)cc2O[C@@H]1CN(C)C(=O)c1cccnc1,-0.011%
7,CC(C)=C1C2CCC1C1C(=O)N(NC(=O)c3ccco3)C(=O)C21 (configuration not stated),-0.011%
8,CCC(=O)N1CC2(C1)[C@H](c1ccc(-c3ccc(C)cc3)cc1)[C@H](CO)N2S(C)(=O)=O,-0.095%
9,CN(C)C(=O)C[C@@H]1CC[C@H]2[C@@H](COC[C@H](O)CN2S(=O)(=O)c2ccccc2)O1,-0.015%
10,Fc1ccc(-c2ccc(NCCN3CCOCC3)nn2)cc1,-0.028%
11,CCCC#Cc1ccc([C@H]2[C@H](CO)N3CCCCN(C(=O)c4ccc5c(c4)OCO5)C[C@@H]23)cc1,0.555%
12,Cc1ccc(S(=O)(=O)NCC[C@H]2CC[C@H](NC(=O)c3ccccn3)[C@@H](CO)O2)cc1,-0.462%
13,COc1cccc(NC(=O)N2C[C@@H](O)COC[C@@H]3O[C@@H](CC(=O)NC4CCC4)CC[C@H]32)c1,-0.083%
14,COC(=O)C1=C(C(=O)OC)C(c2cc([N+](=O)[O-])ccc2O)c2sc(=O)[nH]c2S1 (configuration not stated),43.5% (active)
15,CC(C)c1ccc(S(=O)(=O)NC2CCCC2)cc1,0.004%
16,NC(=O)N1CCc2ccccc21,43.1% (active)
17,C=CCc1ccccc1OCC(O)CN1CCN(CCO)CC1 (configuration not stated),-0.051%
18,C[C@@H]1CCCCO[C@H](CN(C)S(=O)(=O)c2ccc(Cl)cc2)[C@H](C)CN([C@@H](C)CO)C(=O)c2cc(NS(=O)(=O)c3cn(C)cn3)ccc2O1,-0.295%
19,C/C(=N\OC(=O)c1ccccc1)c1c(C)nc2cc(C)ccn12,44.6% (active)
20,O=C(COC(=O)c1ccc(O)cc1O)c1ccc2c(c1)OCCO2,0.444%
21,COc1cccc(S(=O)(=O)N2C[C@H](O)COC[C@H]3O[C@@H](CC(=O)N4CCN(c5ccccc5)CC4)CC[C@@H]32)c1,0.06%
22,CO[C@@H]1CN(C)C(=O)c2ccc(NS(C)(=O)=O)cc2OC[C@H](C)N(C(=O)C2CC2)C[C@H]1C,-0.096%
23,C[C@H]1CN([C@@H](C)CO)C(=O)c2cc(-c3cccnc3)cnc2O[C@@H]1CN(C)C(=O)C1CC1,0.138%
24,O=C(C1CC1)N1CCCCN2[C@H](C1)[C@@H](c1ccc(-c3cccc(F)c3)cc1)[C@@H]2CO,-0.119%
